# High-throughput results deposited in PubChem by National Center for Advancing Translational Sciences (NCATS).
# An excerpt weighted towards active compounds, which were near 2.8% of everything screened.
# a7 integrin act – activators of alpha7 integrin expression for muscular dystrophy; 0.064% of 350,000 active; alpha7betagal myoblasts, beta-gal FDG fluorescence, 48 h; Potency, µM (titrated, usually from 38.3 µM), most hits filed as activators; further: nearly all actives have a fitted effect of over 60% in size
#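 Alpha7betagal+/- myoblasts (passage 13) were plated 16-24 hr, then exposed to compounds (1:260 dilution of DMSO stock) for 48 hours at 37C. After MPER lysis, β-galactosidase reporter activity was read as FDG fluorescence (ex 480/em 540) after 30 minutes.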
# D3 antag – D3 dopamine receptor (human) antagonism; AID 652054; D3R cells, DiscoveRx beta-arrestin luminescence, antagonist mode; hits give low values; 2.5% of 360,000 active; max response, negative = inhibition, %; in the data active means max response below about -50%; inconclusive means no clear call, values can overlap the other calls
#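 Cells expressing the human receptor were seeded at 1500 cells/well, incubated overnight at 37 degrees C in 5% CO2, then exposed to library compounds with dopamine controls for 90 minutes at 37 degrees C before luminescent detection.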
# CBFb RUNX1 block – inhibitors of human CBF-beta and RUNX1 interaction; Q01196+Q13951; AlphaScreen CBFb-His/RUNX1-biotin binding, biochemical; Potency, µM (top dose mostly 59.8 µM), usual class: inhibitors; 230,000 tested, under 10 active; AID 1477
#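 Bead-based AlphaScreen assay; binding partners His-tagged CBF-beta and biotinylated RUNX1 at 30 nM each. Compound exposure 15 min after a 20-min protein preincubation; bead step 90 min; all steps at room temperature.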
# PTHR1 agonist – activates the human parathyroid hormone receptor PTHR1. Q03431. HEK293 GP2 PTHR1 cells, GloSensor cAMP luminescence, 1 h. Potency, µM (highest dose often 115 µM), hits mostly activators. 0.075% of 410,000 active; further: nearly all actives have a fitted effect of over 55% in size
#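 HEK-293-derived GP2 cells expressing PTHR1 and a GloSensor cAMP reporter, 3,000/well, plated overnight, given luciferin plus IBMX (each 0.5 mM as added) for 1 h at 37 °C, then compound for 1 h at 37 °C. Luminescence was read after 15 min at room temperature.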
# DRD3 agonist – activates the human D3 dopamine receptor; max activation, %; D3R DiscoveRx beta-arrestin cells, luminescence, 90 min; 0.58% of 410,000 active; in the data active means max activation above about 30%
#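 Agonist mode: compounds and dopamine controls were applied to plated cells for 90 min at 37 degrees C after an overnight attachment at 1500 cells/well. Luminescent read-out followed 30 - 60 minutes at room temperature with DiscoveRx detection reagent.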
# MBNL1-CUG inh – inhibitors of human MBNL1 binding to CUG repeat RNA | TR-FRET MBNL1-His/biotin-(CUG)12 binding, 665/545 ratio | Potency, µM (top dose mostly 57.5 µM), actives largely listed as inhibitors | 0.036% of 280,000 active; active means well fitted inhibition curve with a large enough effect in the signal ratio, with a control signal flat, not every such curve was filed as active; inconclusive means small, poorly fitted or top-dose-only effect, or effect the other way, or a change in a side signal; inactive means no such curve, though single readings can be large or run the other way; the % refers to the signal ratio
# Target sequence (Q9NR56 whole entry, looked up): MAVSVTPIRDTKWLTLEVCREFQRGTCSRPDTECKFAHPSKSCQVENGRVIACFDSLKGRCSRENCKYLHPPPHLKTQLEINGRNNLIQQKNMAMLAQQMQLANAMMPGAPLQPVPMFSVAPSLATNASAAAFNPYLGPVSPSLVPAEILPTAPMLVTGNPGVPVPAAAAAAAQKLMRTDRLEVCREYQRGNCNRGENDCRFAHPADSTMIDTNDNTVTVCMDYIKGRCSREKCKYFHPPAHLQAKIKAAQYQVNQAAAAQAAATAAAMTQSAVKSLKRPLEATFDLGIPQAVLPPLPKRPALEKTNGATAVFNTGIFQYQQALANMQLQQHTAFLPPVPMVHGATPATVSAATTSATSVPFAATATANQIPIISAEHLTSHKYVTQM
#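 MBNL1-His + Biotin-(CUG)12, cpd titration 92 nM–58 uM; Tb anti-His Ab 0.055 ng/ul, SA-XL665 5 nM (final); 60 min RT; ratiometric 665/545 nm, Ex 340 nm; normalized to buffer and full-complex controls.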
# Hits are given with their value; 0 = inactive; ? = inconclusive; - = no result given. Unless noted, the call rests on the fitted dose curve; in most records, active means well fitted curve in the direction sought with a large enough effect; inconclusive means small, poorly fitted or top-dose-only effect, or another doubt; inactive means no such curve, though single readings can be large; an effect the other way counts as inactive or inconclusive.
SMILES,a7 integrin act,D3 antag,CBFb RUNX1 block,PTHR1 agonist,DRD3 agonist,MBNL1-CUG inh
Cc1nn(-c2ccccc2)c2sc(C(=O)NCCN3CCOCC3)cc12,0,-71,0,0,0,0
Cc1cc(OCCN2CC(C)OC(C)C2)ccc1[N+](=O)[O-] (stereo not drawn),0,0,0,0,0,0
COc1cc(C(=O)OCC(=O)NCCC2=CCCCC2)cc(OC)c1OC,0,0,-,0,0,-
O=C(CNC(=O)c1ccccc1F)NNC(=O)c1ccccc1O,0,-59,-,?,0,-
CC1=C(C(=O)Nc2ccccc2)C(c2ccncc2)n2nc(SCc3ccccc3)nc2N1 (stereo not drawn),-,-,-,0,0,-
O=C(CC(=O)Nc1ccccc1[N+](=O)[O-])Nc1ccccc1[N+](=O)[O-],0,-63.9,-,0,0,?
Cc1nn(-c2ccccc2)c2sc(C(=O)NC3CCCCC3)cc12,0,0,0,0,0,0
CCOC(=O)CSc1nc2ccc(NC(=O)COc3ccccc3C)cc2s1,-,-,-,0,0,-
CC(=O)/C(C(=N)N1CCN(Cc2ccccc2)CC1)=C(\C)O,0,-54.3,0,0,0,0
COCCOCC(O)CN1CCN(c2ccccc2)CC1 (stereo not drawn),0,-77.8,0,0,0,0
COc1cc(OC)cc(-c2sc3ccc(OC)cc3c2C#CCO)c1,0,0,-,0,39.7,-
COc1cccc(NC(=O)C(=O)N/N=C/c2cc(C)n(-c3ccc(Cl)c(Cl)c3)c2C)c1,0,-94,0,0,0,0
Cc1ccccc1NC(=O)NCCCN1CCN(C)CC1,?,0,-,0,0,0
COc1ccc(-n2nc(C(=O)Nc3ccc(Cl)cn3)c3c4ccccc4n(C)c3c2=O)cc1Cl,-,-,-,0,0,-
O=C(/C=C/c1ccc(F)cc1)N1CCN(Cc2ccccc2)CC1,0,-68.5,-,0,0,-
Cc1cccc(OCC(=O)Nc2ccc3c(c2)nc(CN2CCCCC2)n3C)c1,0,-92,0,0,0,0
COc1ccc(CC(=O)O/N=C(\N)c2ccccc2)cc1OC,0,0,-,0,0,0
CC[C@@]12C(=O)N(c3cccc(Cl)c3)C(=O)N1[C@H](c1cccc(C)c1)[C@@H]1C(=O)N(Cc3ccccc3)C(=O)[C@@H]12,0,?,-,0,0,-
Cc1ccc(NC(=S)N2CCN(S(=O)(=O)c3ccc(F)cc3)CC2)cc1,0,0,-,0,0,0
Cc1cc(=O)[nH]c(SCC(=O)c2ccc(O)c(O)c2)n1,0,0,-,0,30.7,0
COc1cc(C(C)=O)ccc1OCC(O)CN1CCN(c2ccccc2)CC1 (stereo not drawn),0,?,-,0,0,0
c1nc(N2CCN(Cc3ccc4c(c3)OCO4)CC2)c2[nH]cnc2n1,0,-62.0,0,0,0,0
COc1ccc(C(=O)C2CCN(C(=O)c3ccc(F)cc3)CC2)cc1,0,0,-,0,0,0
CC1Cc2ccccc2N1C(=O)CSc1nnc2c(n1)[nH]c1ccc(F)cc12 (stereo not drawn),0,-68,0,0,0,0
COCCNC(=O)C1(C)CCCN(CCS(=O)(=O)c2ccc(C)cc2)C1 (stereo not drawn),-,0,-,0,0,-
SMILES,a7 integrin act,D3 antag,CBFb RUNX1 block,PTHR1 agonist,DRD3 agonist,MBNL1-CUG inh
O=C(Nc1ccc(C(=O)NCCCN2CCN(c3ccccc3)CC2)cc1)C1=CSCCO1,0,-73.0,-,0,0,0
CCc1ccc2c(c1)CCCN2C(=O)c1ccccc1C(=O)O,0,-68,0,0,0,0
NC(=O)[C@H](Cc1cc2ccccc2s1)NC(=O)[C@@H]1CC2(CC(c3cccc(NC(=O)[C@@H]4CCC(=O)N4)c3)=NO2)CN1C(=O)/C=C/Sc1ccccc1 (stereo partly drawn),0,0,?,0,0,0
O=C1/C(=C/c2ccc(N3CCOCC3)o2)SC(=Nc2ccccc2)N1CCc1c[nH]c2ccccc12,0,-69,0,0,0,0
CN(Cc1ccc2nonc2c1)Cc1nc(CC2CC2)no1,0,0,0,0,0,?
Cc1ccc(NC(=O)c2ccc(NCCCN3CCC(C)CC3)c([N+](=O)[O-])c2)cc1F,0,-65,0,0,0,?
CC(C)C(NC(=S)Nc1ccccc1)C(=O)O (stereo not drawn),0,0,0,0,0,0
